In ChEMBL document CHEMBL4513216, “Probing the Open Global Health Chemical Diversity Library for Multistage-Active Starting Points for Next-Generation Antimalarials” (ACS Infect Dis, 2020) one finds INHIBITION data, which are given here for 55 compounds.

About 8,600 (12%) of roughly 69,000 compounds showed an effect of 50% or more. Many of the other results were omitted from the sample, so strong results are more common in it than they were.

The test system of the assay is Plasmodium berghei. As to the kind of experiment: Screen against P. berghei liver stage (PbLuc), transformed with Luciferase, at 10uM. The settings on record: tested at 10 uM. The format is functional, HepG2.
In the case of `CCn1nc(C)cc1C(=O)N1C[C@@H](CN(C)C)[C@@H](CO)C1`, the INHIBITION was 38.7%.

As for `CCNC(=O)c1ncn2c1CN(C)S(=O)(=O)c1ccccc1-2`, the INHIBITION is recorded as -1.53%.

In the case of `CC(C)C(=O)Nc1cccc(OCC(=O)NCc2ccccc2F)c1`, the INHIBITION is 40.6%.

With `Cc1cn[nH]c1C1COCCN1C(=O)c1ccc2c(c1)CCCC2` (stereo not given), the INHIBITION is on record as -6.88%.

For the compound `CC(C)(C)c1ccc(-n2ncc3c2CCCC3N)cc1` (stereo not given), the INHIBITION is given as 22.6%.

Regarding `CN(C)C(=O)Cc1nc(CN2CCCC2Cn2cncn2)cs1` (stereo not given), the INHIBITION stood at 60.8%.

Regarding `O=C(O)C1(Cc2ccccc2Cl)CCN(c2ncnc3[nH]ccc23)CC1`, the INHIBITION stood at 43.3%.

As for `COc1c(CNCCNC(=O)c2ccc(C)cc2)c(C)nn1C`, the INHIBITION is 52.7%.

As to `O=C(NCCCc1ccncc1)C1CCCN(Cc2ccco2)C1` (stereo not given), the INHIBITION is 19.5%.

With `Cc1cnn(C2CCCN(C(=O)c3ccc(N4CCCC4)nn3)C2)c1` (stereo not given), the INHIBITION is 25.1%.

As to `CC(=O)N1CCC2(C1)c1ccccc1S(=O)(=O)N2C` (stereo not given), the INHIBITION amounted to 50.4%.

For `COc1cccc([C@@H]2N[C@H](c3nccs3)Cc3ccsc32)c1OC`, the INHIBITION came to 49.2%.

Turning to `CC(C)N1CCC(CC(=O)N(C)CC(=O)c2ccc(O)cc2)CC1`, the INHIBITION came to 1.98%.

Take `CCn1ncc2c1C(COC)N(C(=O)c1cccs1)CC2` (stereo not given): the INHIBITION came to 51.2%.

As for `CCc1cnc(N2CC[C@H]3[C@@H]2CCC(=O)N3c2ccccc2)nc1`, the INHIBITION is recorded as 33.5%.

For the compound `Cc1cc(NCCN2CCNC2=O)nc2cc3c(cc12)CCC3`, the INHIBITION was 59.5%.

On to `O=C(CCN1CCCCO1)N1CCC(CO)(Cc2ccccc2)CC1`, for which the INHIBITION turned out to be -9.44%.

Turning to `CC1CN(C)CCN1C(=O)c1cnc2c(cnn2C2CCCC2)c1` (stereo not given), the INHIBITION stood at 31.2%.

As for `O=C(CCc1nccs1)N1CCN(c2ccc(Cl)cn2)CC1`, the INHIBITION is 35.3%.

Take `CCOc1ccccc1C(CC(=O)Nc1ncc(C)s1)NC(C)=O` (stereo not given): the INHIBITION turned out to be 39.3%.

As to `COc1cc(N2C[C@@H]3COC[C@]3(COCc3cccc(C)n3)C2)ncn1`, the INHIBITION worked out at 63.7%.

For `O=c1[nH]ncc(NCCOc2ccc3c(c2)CCC3)c1Cl`, the INHIBITION was determined as 77.1%.

In the case of `CCOC(=O)CCn1cnc2onc(-c3cc(OC)ccc3Cl)c2c1=O`, the INHIBITION worked out at -8.07%.

On to `Cc1cccc(CSc2ncc(Cl)c(C(=O)O)n2)c1`, for which the INHIBITION came to 12.1%.

With `COc1ncccc1CN1CCC2(CC1)CN(c1ccccn1)CCO2`, the INHIBITION is on record as 41.8%.

Regarding `O=C(NCC1CC1)[C@@H]1CCO[C@@H]2CCN(Cc3ccsc3)C[C@H]21`, the INHIBITION is listed as -9.71%.

In the case of `Cc1noc(C)c1CN1CCOCC12CCN(c1ncccn1)CC2`, the INHIBITION was determined as 47.5%.

As for `Cc1nnc(CN(C)CC(=O)NC(C)(C)c2ccc(F)cc2)n1C`, the INHIBITION came to 10.1%.

Turning to `c1ncn(CC2CCCCN2Cc2cn3ccsc3n2)n1` (stereo not given), the INHIBITION worked out at 25.45%.

In the case of `O=C(Cc1ccc(F)cc1)NCCNCC1CNc2ccnn2C1` (stereo not given), the INHIBITION is on record as 19.7%.

For the compound `CC(C1CC1)N(C)C(=O)c1ccc(-n2ncc(C#N)c2N)cc1` (stereo not given), the INHIBITION turned out to be -61.4%.

For the compound `FC(F)(F)COc1cccc(-c2nc3c([nH]2)CCNC3)c1`, the INHIBITION is 36.6%.

Consider `CCc1nc(C2CCCN2CCCS(N)(=O)=O)no1` (stereo not given), for which the INHIBITION was found to be 31.9%.

For the compound `O=C1NCC2(CCCN(C(=O)c3ccc4c(c3)CCCO4)CC2)O1` (stereo not given), the INHIBITION is 38.3%.

As to `NC(=O)c1cncc(N2CCN(Cc3ccc(F)cc3Cl)CC2)n1`, the INHIBITION is 69.3%.

As to `O=C1CC2(CCN(CC3CC3)C2)CN1c1cccc(F)c1` (stereo not given), the INHIBITION is -6.02%.

For `CN(CC(=O)Nc1nc2c(s1)CCCCCC2)C(=O)c1ccco1`, the INHIBITION is on record as 74.4%.

On to `Cc1ccccc1CN(CCN(C)C)Cc1ccc(O)c(C(=O)O)c1`, for which the INHIBITION is listed as 29.2%.

For `COc1ccc(Nc2nc3c(C)nn(C)c3c(=O)n2C)cc1`, the INHIBITION is 9.04%.

On to `CCCn1cc(NC(=O)c2cccc(CN3CC[C@H](O)C3)c2)nn1`, for which the INHIBITION is recorded as 65.6%.

`CC(=O)N(Cc1noc(C)n1)C1CCN(CC(=O)N(C)C2CC2)C1` (stereo not given): the INHIBITION is 7.3%.

`CNC(=O)c1ccc(OC2CCN(S(C)(=O)=O)CC2)c(Cl)c1`: the INHIBITION is -22.1%.

As to `Cc1csc(CN2CCC[C@]3(C[C@H](OCC4CC4)CO3)C2)n1`, the INHIBITION was 1.48%.

Consider `CC1(C)CN=C(N2CCN(CCCN3CCOCC3)CC2)S1`, for which the INHIBITION is recorded as 89.6%.

Consider `Cc1csc2c(C3CCN(CCOc4ccccc4F)CC3)nc(C)n12`, for which the INHIBITION worked out at 54%.

Turning to `CNCc1ccc([C@@H]2CN(C)C[C@H]2C(N)=O)cc1`, the INHIBITION is on record as 49.5%.

With `CCCc1ccc(OCCNCc2ccco2)c(OC)c1`, the INHIBITION is 1.71%.

Consider `Cc1ccc(N2CC[C@H]3O[C@H](C(=O)N4CCCCO4)CC[C@H]32)nn1`, for which the INHIBITION is 46.4%.

Consider `CN(C)c1ccc(C2CCN(c3cnccn3)CC2)nc1`, for which the INHIBITION is listed as 1.93%.

`Cc1nn(CC(C)C)c(C)c1CC(=O)N1CCCC(CNS(C)(=O)=O)C1` (stereo not given): the INHIBITION amounted to 24.1%.

For the compound `CC(C)Cn1nccc1NC(=O)CN1CCOC(Cn2cccn2)C1` (stereo not given), the INHIBITION is 23.4%.

For `CC(C)Oc1cccc(CNC(=O)NC(C)(C(=O)O)c2ccco2)c1` (stereo not given), the INHIBITION came out at 14.4%.

`Cc1nc(CCNC(=O)NC2CCCN(c3ncccn3)C2)cs1` (stereo not given): the INHIBITION was found to be 8.03%.

Turning to `Cc1ccc(C(=O)NCC(C)Cn2cccn2)c(=O)[nH]1` (stereo not given), the INHIBITION is 58.5%.

In the case of `COc1ccc(-n2cc(CNC(=O)c3cc[nH]n3)nn2)cc1`, the INHIBITION is on record as -120%.
